Shown are actives, neighbours in structure and some others; about 2.4% of the full set was active somewhere.
PKM2 activator – qHTS Assay for Activators of Human Muscle isoform 2 Pyruvate Kinase | 260,000 compounds, 0.34% hits | purified PKM2, Kinase-Glo ATP luminescence, activation; response scale: 0% is enzyme alone, no compound | Pyruvate kinase PKM (Homo sapiens), P14618 | Potency, µM (titrated, usually from 57.5 µM), hits mostly activators | AID 1631, 2009; also: nearly all actives have a fitted effect of over 55% in size
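Purified hPK-M2 (>95%) run at intermediate activity with 0.1 mM ADP and 0.5 mM PEP in 50 mM imidazole pH 7.2, KCl, MgCl2; 1 h room temperature. ATP formed read by Kinase-Glo luminescence; normalized to uninhibited and no-enzyme controls.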
Rango-impB inh – qHTS Assay for Inhibitors of Rango (Ran-regulated importin-beta cargo) - Importin beta complex formation; Importin subunit beta-1 (Homo sapiens), Q14974; 340,000 compounds, 0.031% hits; Potency, µM (top dose mostly 92.2 µM); Rango CFP/YFP FRET sensor + importin beta, 45 min; AID 540263, 2011; calls by dose curve; also: nearly all actives have a fitted effect of over 15% in size
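FRET biosensor Rango (snurportin 1 IBB between N-terminal EYFP and C-terminal Cerulean), 50 nM in PBS/1 mM DTT/0.02% Tween-20/0.1% BSA, preincubated 5 min RT with compound; 0.125 microM importin beta added, 45 min RT, CFP/YFP FRET ratio read.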
Rango release inh – qHTS Assay for Inhibitors of RanGTP induced Rango (Ran-regulated importin-beta cargo) - Importin beta complex dissociation; Snurportin-1 (Homo sapiens) + GTP-binding nuclear protein Ran (Homo sapiens) + Importin …; Potency, µM (doses to about 46.1 µM); 340,000 compounds, 0.071% hits; Biochemical FRET Rango-importin beta, RanGTP-induced dissociation; calls by dose curve; also: nearly all actives have a fitted effect of over 45% in size
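Rango/importin beta premix (0.1/0.25 uM final), PBS + 1 mM DTT + 0.02% Tween-20 + 0.1% BSA; cpd 5 min RT; FRET pre-read; + RanGTP-RCC1 (0.6 uM Ran, 2 mM GTP, 0.2 uM RCC1); 45 min RT; FRET post-read, ex 430, em 486/530 nm.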
Tb PFK block – qHTS Assay to Find Inhibitors of T. brucei phosphofructokinase; AID 485367, 2010; T. brucei PFK, ADP-Glo luminescence; 330,000 compounds, 0.17% hits; Potency, µM (top dose mostly 57.5 µM), usual class: inhibitors; also: nearly all actives have a fitted effect of over 60% in size
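Compounds were pin-transferred as a titration series up to 57 uM into substrate buffer (0.5 mM F6P, 0.1 mM ATP, pH 8.0), then 1.25 nM PFK was added and reactions ran 45 min before ADP-Glo detection.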
ELG1 repair inh – qHTS screen for small molecules that inhibit ELG1-dependent DNA repair in human embryonic kidney (HEK293T) cells expressing luciferase-tagged ELG1; HEK293T ELG1-luciferase reporter, luminescence, 16 h; DNA damage induced by 5-fluorouridine; Potency, µM (titrated, usually from 46.1 µM), actives largely listed as inhibitors; 330,000 compounds, 2.3% hits; AID 504467, 2011; also: nearly all actives have a fitted effect of over 55% in size
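Luminescence from the luciferase reporter, measured 30 min after ONE-Glo reagent at room temperature, was the read-out. Beforehand, 2,000 cells per well were exposed for 16 hr at 37 °C to 5-fluorouridine together with compound or vehicle.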
Tb PGK inh – qHTS Assay to Find Inhibitors of Phosphoglycerate Kinase; 380,000 compounds, 0.043% hits; Potency, µM (top dose mostly 57.5 µM), most hits filed as inhibitors; AID 602233, 2012; PGK/GAPDH coupled, Kinase-Glo luminescence, 60 min; also: nearly all actives have a fitted effect of over 60% in size
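Recombinant glycosomal PGK reaction used 1,3-bisphosphoglycerate generated in-well by GAPDH (100nM final) in 100mM TEA pH 7.6, 5mM MgCl2, 0.01% Tween-20. After 60 minutes at room temperature, ATP was read by Kinase-Glo Plus luminescence end-point.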
ELG1 FLuc counter – qHTS screen for small molecules that inhibit ELG1-dependent DNA repair: Hit Confirmation in Cell-Based Luciferin Assay | Potency, µM (doses to about 46.1 µM), most hits filed as inhibitors | AID 624247, 2012 | shares compounds with ELG1 repair inh | cell-free firefly luciferase luminescence counter-screen, ViewLux | 350 compounds, 3% hits
ELG1-Luc inh – HTS assay for small molecules that inhibit ELG1-dependent DNA repair in human embryonic kidney (HEK293T) cells expressing luciferase-tagged ELG1: Hit Confirmation; 670 compounds, 68% hits; HEK293T ELG1-luciferase levels, luminescence; cells co-treated with 5-fluorouridine; Potency, µM (doses to about 46.1 µM), most hits filed as inhibitors; shares compounds with ELG1 repair inh; also: nearly all actives have a fitted effect of over 55% in size
ELG1-Luc MMS – inhibits ELG1-dependent repair under MMS stimulation in HEK293T cells; 670 compounds, 53% hits; Potency, µM (titrated, usually from 46.1 µM), most hits filed as inhibitors; HEK293T luciferase-tagged ELG1 level, MMS stimulated; shares compounds with ELG1 repair inh; AID 624249; also: nearly all actives have a fitted effect of over 60% in size
ELG1 5-FU – qHTS screen for small molecules that inhibit ELG1-dependent DNA repair: Hit Confirmation with 5FU Viability; shares compounds with ELG1 repair inh; cell viability with 5-FU, ELG1-dependent repair; Potency, µM (highest dose often 46.1 µM), most hits filed as cytotoxic; 670 tested, under 10 active;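 also: ELG1-luc HEK293T cells cotreated with 5-fluorouridine at 10 µM final; viability measured 16 h after compound addition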
ELG1 MMS cell – qHTS screen for small molecules that inhibit ELG1-dependent DNA repair: Hit Confirmation with MMS Viability; shares compounds with ELG1 repair inh; Cell viability with MMS, ELG1-dependent DNA repair; Potency, µM (doses to about 46.1 µM), usual class: cytotoxic; 670 compounds, 33% hits; AID 624251, 2012;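 also: ELG1-luc HEK293T cells co-treated with 10 µM MMS; viability read 16 h after compound addition; nearly all actives have a fitted effect of over 60% in size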
Cell viab unstim – qHTS screen for small molecules that inhibit ELG1-dependent DNA repair: Hit Confirmation with Unstimulated Viability Assay; shares compounds with ELG1 repair inh; cell viability counter-screen, unstimulated, luminescence; Potency, µM (highest dose often 45.9 µM), actives largely listed as cytotoxic; 900 compounds, 8% hits; AID 624252, 2012;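 also: compound exposure lasted 16 hours before reading; nearly all actives have a fitted effect of over 55% in size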
FLuc enzyme – qHTS screen for small molecules that inhibit ELG1-dependent DNA repair: Hit Confirmation in Biochemical Luciferin Assay | shares compounds with ELG1 repair inh | purified firefly luciferase, luminescence counter-screen | Potency, µM (highest dose often 57.5 µM), usual class: inhibitors | 350 compounds, 10% hits
Hits are given with their value; . = inactive; ? = inconclusive; / = no result shown. Unless noted, calls follow the shape of the dose curve; as a rule, active = well fitted curve in the direction sought with a large enough effect; inconclusive = small, poorly fitted or top-dose-only effect, or another doubt; inactive = no such curve, though single readings can be large; an effect the other way counts as inactive or inconclusive.

SMILES | PKM2 activator | Rango-impB inh | Rango release inh | Tb PFK block | ELG1 repair inh | Tb PGK inh | ELG1-Luc inh | ELG1-Luc MMS | ELG1 5-FU | ELG1 MMS cell | Cell viab unstim | others
COc1ccc(CN2CCN(CC(=O)Nc3ccccc3C(=O)NC3CC3)CC2)cc1F | / | . | . | . | 2.59µM | . | 7.05µM | ? | ? | . | .
COc1cc(C(=O)NC(=S)Nc2ccc3c(c2)OCO3)cc(OC)c1OC | . | . | . | . | ? | . | / | / | / | / | /
COc1ccc(N2CCCn3c2nc2c3c(=O)n(CCc3ccccc3)c(=O)n2C)cc1 | . | . | . | . | 4.1µM | . | 18µM | 16µM | ? | . | .
Cc1ccc(S(=O)(=O)N2CCN(c3ccc4nnc(-c5ccccc5)n4n3)CC2)cc1 | . | . | . | . | . | . | / | / | / | / | /
CCN1CCN(S(=O)(=O)c2cc(OCC(=O)NC3CCCCC3)c(C)cc2Cl)CC1 | . | . | . | . | ? | . | . | 3.1µM | . | 2.5µM | ?
COc1ccc(S(=O)(=O)N2CCN(C(=O)Cc3cccs3)CC2)cc1 | ? | . | . | . | . | / | / | / | / | / | /
Cc1cc(C)c(Cc2c(C)nc3c(C(=O)NCc4ccco4)cnn3c2C)c(C)c1 | . | ? | . | . | 7.3µM | . | ? | 7.1µM | . | 7.9µM | ? | ELG1 FLuc counter=.;FLuc enzyme=.
Cc1ccc2cc(CN(CC3CCCO3)C(=S)Nc3ccccc3)c(=O)[nH]c2c1C (stereo not drawn) | . | . | . | . | 4.6µM | . | 4µM | ? | ? | . | ?
CSc1ncnc2c1ncn2C1OC(CO)C(O)C1O (stereo not drawn) | / | / | / | / | / | / | 0.04µM | 2µM | ? | ? | 0.56µM | ELG1 FLuc counter=.;FLuc enzyme=.
CC(=O)Nc1ccc(NC(=O)COC(=O)C2CCCCC2)cc1 | / | . | . | . | ? | . | / | / | / | / | /
COc1ccccc1NC(=O)CSc1nnc(Cc2ccccc2)o1 | . | . | . | / | / | . | / | / | / | / | /
Cc1ccc(CNC(=O)c2oc3ccc(S(=O)(=O)N4CCC5(CC4)OCCO5)cc3c2C)cc1 | . | . | . | . | 0.82µM | . | 3.54µM | 14.1µM | ? | 22.3µM | ? | ELG1 FLuc counter=?;FLuc enzyme=.
CCOc1ccc(N2CCCn3c2nc2c3c(=O)n(CCc3ccccc3)c(=O)n2C)cc1 | . | / | / | . | . | / | / | / | / | / | /
CN1c2cc3c(cc2N=C(c2ccc(C(=O)O)cc2)c2ccccc21)C(C)(C)CCC3(C)C | . | / | / | / | / | / | / | / | / | / | /
Cc1cc(C(=O)CSc2nnc(-c3ccc(Cl)cc3)n2CC2CCCO2)c(C)n1C (stereo not drawn) | . | . | . | . | . | . | / | / | / | / | /
CC1CCc2c(sc3nc(CN4CCOCC4)nc(N4CCc5ccccc5C4)c23)C1 (stereo not drawn) | . | . | . | . | ? | . | / | / | / | / | /
O=c1c2ccccc2oc2c1oc1ccccc12 | / | . | . | . | ? | . | / | / | / | / | .
O=C(O)CC/C(=N\Nc1ccc(S(=O)(=O)N2CCOCC2)cc1[N+](=O)[O-])c1cccs1 | . | ? | . | . | ? | . | / | / | / | / | /
Oc1ccccc1-c1cc(-c2ccccc2)n[nH]1 | / | . | . | . | ? | . | / | / | / | / | .
CCCCc1ccc(S(=O)(=O)NC2CCS(=O)(=O)C2)cc1 (stereo not drawn) | . | . | . | . | 3.7µM | . | . | 11µM | . | 11µM | .
Cc1ccc(S(=O)(=O)Nc2ccncc2)c(C)c1 | / | . | . | . | . | . | / | / | / | / | /
CC(NC(=O)c1ccccc1NC(=O)CN1CCN(c2ccccc2O)CC1)c1ccccc1 (stereo not drawn) | / | . | . | . | 2.31µM | . | 5.6µM | ? | ? | ? | .
COc1ccc(Br)cc1CN(C)C(C)C(=O)Nc1cc([N+](=O)[O-])ccc1OC (stereo not drawn) | . | . | . | . | ? | . | / | / | / | / | /
O=C(NCCN1CCN(C(=O)c2cccc(Br)c2)CC1)C(=O)Nc1ccc(Br)cc1 | / | . | . | . | . | . | / | / | / | / | /
CCOC(=O)c1cccc(NC(=O)C2CCN(S(=O)(=O)c3ccc4c(c3)oc(=O)n4C)CC2)c1 | / | / | / | / | / | . | / | / | / | / | /
